The values that follow come from PubChem BioAssay AID1259318 (Sanford-Burnham Center for Chemical Genomics, 2017).

In all, about 370,000 compounds went through this assay and about 3,000 (0.81%) were called active. The sample holds actives, similar compounds and a random draw of the others, so the mix is not that of the screen. A number with no mark means an inactive call.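 The calls were made as follows: active = activity above about 14% (limit read from the data; passing the limit was not always enough); inactive = the rest.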

Sequence of Nuclear receptor subfamily 1 group D member 1 (Homo sapiens) (P20393 whole entry, looked up): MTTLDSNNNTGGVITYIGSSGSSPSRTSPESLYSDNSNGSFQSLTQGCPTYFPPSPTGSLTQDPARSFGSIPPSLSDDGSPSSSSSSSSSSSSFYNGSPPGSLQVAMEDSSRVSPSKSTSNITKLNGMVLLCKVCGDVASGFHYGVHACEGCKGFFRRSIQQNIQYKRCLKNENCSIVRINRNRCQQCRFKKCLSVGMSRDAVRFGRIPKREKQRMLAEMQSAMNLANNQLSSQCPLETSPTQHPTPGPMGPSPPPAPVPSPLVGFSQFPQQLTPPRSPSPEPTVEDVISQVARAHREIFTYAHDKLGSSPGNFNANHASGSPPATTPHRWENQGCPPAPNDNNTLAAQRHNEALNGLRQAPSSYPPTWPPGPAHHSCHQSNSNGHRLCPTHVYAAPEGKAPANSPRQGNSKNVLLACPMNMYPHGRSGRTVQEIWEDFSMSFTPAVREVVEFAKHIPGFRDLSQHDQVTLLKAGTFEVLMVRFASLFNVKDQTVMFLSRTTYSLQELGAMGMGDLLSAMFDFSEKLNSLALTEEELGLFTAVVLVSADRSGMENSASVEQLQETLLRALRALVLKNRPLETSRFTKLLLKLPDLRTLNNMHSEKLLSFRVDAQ

The assay addresses Nuclear receptor subfamily 1 group D member 1 (Homo sapiens) (UniProt P20393). Kind of assay: modulators of Rev-erb alpha DNA binding, primary screen, biochemical, FITC-DNA, fluorescence polarization, uHTS (AID 1259318).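 Also: 0% = DMSO wells with 35 nM protein and 100% = DMSO wells with 750 nM protein.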 The note with it: Rev-erbα–FITC-DNA binding, 90 min, at 10 µM, stronger effect = higher value. (In general: Polarisation of emitted light reports the rotation of a fluorescent probe.)
As for `COc1ccc(-n2c(SCC(=O)Nc3ccccc3-c3ccccc3)nnc2-c2cccnc2)cc1`, the activity is -5.08%.
Under `Cc1cc(Br)cn2c(Cc3ccccc3C(F)(F)F)c(-c3ccc(C#N)cc3)nc12` stands 16.1%; under `Cc1cc(NC(=O)COc2ccccc2C#N)no1`, 5.64%; under `Cc1ccc(S(=O)(=O)N(Cc2cc3ccccc3[nH]c2=O)CC2CCCO2)cc1` (configuration not stated), -1.97%.
With `O=C(COc1ccc(Cl)cc1)N1CCN(S(=O)(=O)c2ccc(Cl)cc2)CC1`, the activity was -0.97%.
As for `C=CCNC(=O)C12CC3CC(C1)CC(C(=O)NCC=C)(C3)C2`, the figure is 1.74%; as for `CN(C)CCc1c[nH]c2ccc(Cn3cncn3)cc12`, -0.58%.
For the compound `CCCN(CCC)CCCNC(=O)CNC(=O)c1nn(-c2ccc(OC)cc2)c(=O)c2ccccc12`, the activity is 2.42%.
As for `Cn1c(=O)n(C)c2cc(/C=N/NC(=O)c3cccc(Br)c3)ccc21`, the figure is 49.2% (active); as for `O=C(CN1CCC(NC(=O)NCc2ccccc2)CC1)Nc1ccc2c(c1)OCCO2`, -2.38%.
As for `CCc1ccccc1NC(=O)CSc1nnc(-c2cccs2)o1`, the figure is -8.53%; as for `CCn1c(CNC(=O)c2ccco2)nnc1SCC(=O)Nc1cccc(F)c1`, -8.25%.
Regarding `Cn1cnc([N+](=O)[O-])c1Sc1n[nH]c(N)n1`, the activity was -0.66%.
As for `CC(C(=O)O)c1ccc(C2CCCCC2)c2ccccc12` (configuration not stated), the figure is -0.34%.
For `COc1ccc(N(CC(=O)Nc2cccc3ccccc23)S(C)(=O)=O)c(OC)c1`, the activity is 0.94%.
On to `O=C(O)C1=CCCN(CCON=C(c2ccccc2)c2ccccc2)C1`, for which the activity was -6.65%.
Consider `CCOC(=O)c1sc(=NC(=O)c2ccc(Br)cc2)n(C)c1C`, for which the activity is 51.4% (active).
Under `CN(C)S(=O)(=O)c1ccc(NC(=O)COC(=O)c2n[nH]c3ccccc23)cc1` stands 1.34%.
On to `COc1ccc(CNC(=O)CN2CCC(n3nnc4cc(F)ccc43)CC2)cc1`, for which the activity is 0.03%.
Under `CCOC(=O)c1ccc(NC(=S)N2CCN(c3ccccn3)CC2)cc1` stands 26.1% (active).
Under `CCOC(=O)C1CCN(C(=O)CN2C(=O)NC(C)(c3ccc4cc(OC)ccc4c3)C2=O)CC1` (configuration not stated) stands -4.48%; under `COc1ccc(C2=NN(C(=O)CSc3nc(=O)n4ccc(C)cc4n3)C(c3ccc(C)cc3)C2)cc1` (configuration not stated), 37.8% (active); under `O=S(=O)(c1ccccc1)c1nc(Cc2ccccc2)oc1N1CCOCC1`, -4.54%.
Under `CCCc1nc2c(C)cc(-c3nc4ccccc4n3C)cc2n1Cc1ccc(-c2ccccc2C(=O)O)cc1` stands 3.42%.
Turning to `O=C(O[C@@H]1[C@H](Cc2ccccc2)NS(=O)(=O)[C@H]2C[C@@H]3C=C[C@]12O3)c1ccccc1Br`, the activity was 4.17%.
With `COc1ccc(C(=O)N2CCCN(C)CC2)c(OC)c1`, the activity is 1.46%.
As for `COC(=O)C1=C(C)N(Cc2ccccc2C(F)(F)F)C(=NCc2ccc(OC)cc2)NC1c1cccc(C(F)(F)F)c1` (configuration not stated), the activity was 3.37%.
Turning to `COc1ccc(-c2cc(-c3nnc(SCC(=O)Nc4cccc5ccccc45)n3N)[nH]n2)cc1`, the activity is -0.24%.
On to `COc1ccc(-n2nc3c(c2NC(=O)c2ccc(N4C(=O)CCC4=O)cc2)CSC3)cc1`, for which the activity is 1.69%.
Under `CCSc1nnc(SCC(=O)NNC(=O)c2ccccc2F)s1` stands -6.25%; under `CN(C(N)=NC(=O)/C=C/c1ccccc1)C(C#Cc1ccccc1)Cc1ccccc1` (configuration not stated), -4.88%; under `COc1ccc2[nH]c(C(=O)Nc3ccccc3Cl)cc2c1`, 49.3% (active).
Under `Cc1cccc(NC(=O)CSc2nc3c(c(=O)[nH]2)CCC3)c1C` stands -4.62%; under `CCOC(=O)c1c(NC(=O)C2CC=CCC2C(=O)O)sc(C)c1CC` (configuration not stated), -10.6%; under `c1ccc2c(-c3nn4nnnc4c4ccccc34)cccc2c1`, 28.7% (active).
For the compound `CC(C)N(C(=O)CSc1nc(COc2ccccc2)nc2ccccc12)C(C)C`, the activity was 4.08%.
Under `CC(C)OCCCNC(=O)CN1C(=O)/C(=C/c2ccccc2F)Oc2ccccc21` stands 25% (active); under `Cc1ccc(S(=O)(=O)c2c[nH]c3ccc(C)cc3c2=O)cc1`, 4.77%.
`Cc1nc2c(c(C)nn2-c2ccccc2)c(C)c1C`: the activity is 9.78%.
As to `CCc1ccc(Nc2ncc3c(n2)CC(c2ccco2)CC3=O)cc1` (configuration not stated), the activity is 2.68%.
As for `Cc1ccc(CNCc2ccc3c(c2)OCO3)c(C)c1`, the figure is -1.18%; as for `c1cncc(CNc2ccnc(-c3ccc4c(c3)OCO4)n2)c1`, 3.58%; as for `CC(C(=O)N=Nc1c(O)n(C)c2ccc(Br)cc12)n1cnc2ccccc2c1=O` (configuration not stated), 2.88%.
Take `COc1ccc(CSc2nnc(-c3cccc(C)c3)n2C)cc1`: the activity was 9.69%.
On to `N#Cc1ccccc1Sc1ccccc1C(=O)OCC(=O)NC1CCCCC1`, for which the activity is 61.4% (active).
Under `O=C(CSc1nc2ncccc2[nH]1)Nc1ccc2c(c1)OCCO2` stands -0.69%.
Consider `CC(C)C(C)(C#N)NC(=O)CSc1nncn1-c1ccccc1` (configuration not stated), for which the activity is 3.69%.
Under `CCN(CC)S(=O)(=O)c1ccc(C(=O)N2CCN(C3=NS(=O)(=O)c4ccccc43)CC2)cc1` stands -1.88%; under `CCCc1nc(SCC(=O)Nc2ccc(S(=O)(=O)N(C)C)cc2)c2ccccc2n1`, 28% (active); under `CCOC(=O)c1nnn2c1nc(N1CCN(c3ccccc3)CC1)c1ccccc12`, -1.6%.
As for `COC(=O)Cn1c(=NC(=O)c2cc(OC)c(OC)c(OC)c2)sc2cc(OC)ccc21`, the figure is 23.3% (active); as for `COC(=O)CSc1nc2c(c(C3CC=CCC3)c1C#N)CCC2` (configuration not stated), 0.02%.
As to `Cc1sc2ncnc(N3CCC(C(=O)Nc4ccc(F)cc4Cl)CC3)c2c1C`, the activity is 8.75%.
In the case of `CN1C(=O)c2cccc3c(N)ccc(c23)C1=O`, the activity was 275% (active).
With `CC(C)NC(=O)COCc1cc(-c2ccc3c(c2)OCO3)on1`, the activity was 3.84%.
As for `O=C(COC(=O)c1cccc(Cl)c1)NC1CCCCCCC1`, the figure is -7.98%.
As for `COc1ccc(-c2nn(C)c(=O)c3ccccc23)cc1NC(=O)COc1ccccc1`, the figure is 25.4% (active).
